Potency data for 61 compounds are collected here from PubChem BioAssay AID588463 (National Center for Advancing Translational Sciences (NCATS), 2011).

Each structure is given as a SMILES string. In all, about 1,200 compounds went through this assay and about 15 (1%) were called active. A call without a number means that no potency is given here. Inconclusive results (about 7%) are left out. The sample holds actives, similar compounds and a random draw of the others, so the mix is not that of the screen. Calls come from the whole dose curve; as a rule, active = well fitted activation curve with a large enough effect; inconclusive = small, poorly fitted or top-dose-only effect; inactive = flat fitted curve, though single readings scatter.
Potency is the fitted concentration of half-maximal effect.

Beta-2 adrenergic receptor (Homo sapiens), sequence (P07550 whole entry, looked up): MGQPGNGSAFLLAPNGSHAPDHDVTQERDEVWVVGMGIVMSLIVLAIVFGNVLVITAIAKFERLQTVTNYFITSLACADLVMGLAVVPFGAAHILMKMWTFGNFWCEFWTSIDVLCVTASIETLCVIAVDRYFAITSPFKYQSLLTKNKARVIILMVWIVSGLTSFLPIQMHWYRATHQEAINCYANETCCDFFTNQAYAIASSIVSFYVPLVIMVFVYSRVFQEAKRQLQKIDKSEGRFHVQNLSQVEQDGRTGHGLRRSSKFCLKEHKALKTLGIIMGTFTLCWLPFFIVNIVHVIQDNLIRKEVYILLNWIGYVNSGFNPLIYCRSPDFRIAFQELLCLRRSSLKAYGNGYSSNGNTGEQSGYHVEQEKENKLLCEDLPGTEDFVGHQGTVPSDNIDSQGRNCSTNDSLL

The experiment has as its target Beta-2 adrenergic receptor (Homo sapiens) (UniProt P07550). As to the kind of experiment: qHTS assay of beta-arrestin-biased ligands of beta2-adrenergic receptor: Hit Validation. To be noted: cell-based beta-arrestin recruitment to beta2AR; Potency: activation; series mostly up to 46.1 µM. An excerpt:
The concept of biased agonism is an emerging concept of molecular pharmacology which proposes that seven transmembrane receptors (7TMRs) or G protein-coupled receptors (GPCRs), exist in multiple signaling conformations and complexes and that ligands (either agonists or antagonists) can induce signaling biased responses for distinct signal transduction cascades.
Furthermore, accumulating evidence over the last decade has drawn attention to a novel function of beta-arrestins as signal transducers that scaffold various signaling molecules upon activation of 7TMRs. […] This beta-arrestin-biased signaling presumably leads to distinct physiological outcomes from those by G protein activation.
Additionally, the active receptor conformations which […] on this beta-arrestin signaling are likely different from those activating G protein signaling
The goal of this screening project will be to discover and optimize novel beta-arrestin-biased ligands for beta2-AR signaling. A luminescent cell-based assay for beta2-AR-mediated agonism, known as the Tango assay, has been validated in which ligand binding of a recombinant beta2-AR and subsequent recruitment of a recombinant beta-arrestin lead to the release of the transcriptional activator tTA, which upregulates transcription of a tTA-responsive luciferase gene.
NIH Molecular Libraries Probe Production Network [MLPCN]
NIH Chemical Genomics Center [NCGC]
PI: Bryan Roth (UNC) and Bob Lefkowitz (Duke)
NCGC Assay Protocol Summary:
Tango cells were dispensed into white, solid, tissue-culture-treated 1536-well plates at 1500 cells/well in DMEM, containing 1% fetal bovine serum (FBS). Then, 23 nL of compounds or DMSO were delivered to each well using a pin tool. Plates were incubated at 37 degrees C, 5% CO2 for 18 hr. Then 2.5 uL luminescent substrate mix (in-house prepared: 150 mM Tris-Cl, pH 7.6, 3 mM MgCl2, 1% Triton X-100, 5 mM DTT, 0.5 mM CoA, 0.15 mM ATP, 0.44 mM D-luciferin, final concentrations) was added to each well. Plates were then incubated for 15 minutes at room temperature, and subsequently measured on a ViewLux plate reader for luminescent signal using a clear filter with a 10 second exposure and 2x binning. The %Activity was determined from the corrected luminescence values.
Concentration-response curves were fitted to the signals arising from the resulting luminescence. The concentration-effect curves were then classified based on curve quality (r2), response magnitude and degree of measured activity, and compounds were subsequently categorized based on their curve class.
Keywords: biased agonism, beta2-AR, beta-arrestin, GPCR, 7TMR, Tango, luminescence, MLSMR, MLPCN, NIH Roadmap, qHTS, NCGC
As for `CC(=O)/C(=N\Nc1ccc(Cl)cc1Cl)Sc1cccc2cccnc12`, the Potency entry was “inactive”. The result for `O=C(/C=C/c1ccc(Cl)cc1)NC(=S)Nc1ccccc1C(=O)O` reads “inactive”; that for `CCOC(=O)C1=C(C)N(c2ccc(OC)cc2)C(=O)/C1=C\c1ccc(O)c(OCC)c1`, “inactive”. The result for `Cc1ccc(/C=C/C(=O)c2ccccc(=O)c2O)c(C)c1` reads “inactive”; that for `CC(=O)Nc1nonc1NC(=O)CSc1nc2ccccc2o1`, “inactive”.

Regarding `S=C(NCc1ccccn1)Nc1ccc(Cl)c(Cl)c1`, the Potency result is “inactive”. The result for `CCCCOc1ccc(C(O)(CCC)CCN2CCOCC2)cc1` (stereo unspecified) reads “inactive”; that for `COc1ccc2ccccc2c1/C=N/NC(=S)NCCN1CCOCC1`, “inactive”. The result for `CCC(Sc1nc2ccsc2c(=O)n1-c1ccc(Cl)c(C)c1)C(=O)NCc1ccco1` (stereo unspecified) reads “inactive”; that for `COc1ccc(OC)c(NC(=O)Cn2c(CCC(=O)O)ccc2-c2ccccc2)c1`, “inactive”; that for `FC(F)(F)c1cc(Nc2ccccc2)nc(-c2ccccn2)n1`, “inactive”. Regarding `C/C(CCC1CC(C)(C)OC1=O)=N\NC(N)=S` (stereo unspecified), the Potency entry is “inactive”. The result for `COc1ccc(CN2CCCC(C(=O)c3ccc(Cl)cc3)C2)cc1Cn1cccn1` (stereo unspecified) reads “inactive”; that for `Cc1ccc(C2=NOC(C)(c3nnc(-c4ccc(F)cc4)o3)C2)cc1` (stereo unspecified), “inactive”; that for `COc1ccc2c(c1)c1ncn(CCN3CCCCC3)c(=O)c1n2C`, “inactive”.

Consider `CNc1cc(C)nc(-n2nc(C)cc2C)n1`, for which the Potency result was “inactive”. The result for `CCC(=O)N1CCC2(CC1)Oc1ccc(Cl)cc1C(=O)C21CC(c2ccccc2)=NO1` (stereo unspecified) reads 20.6 µM (active); that for `CCOC(=O)C1CCN(Cc2cnc(Oc3ccc(N)cc3)s2)CC1`, “inactive”. The result for `COc1ccc(C2=NN(C(=O)/C=C/c3ccccc3)C(c3ccccc3)C2)c(OC(C)=O)c1` (stereo unspecified) reads “inactive”. In the case of `CCOc1ccc(N(CC(=O)Nc2cccnc2)S(=O)(=O)c2ccc(C)cc2)cc1`, the Potency entry was “inactive”. Turning to `O=c1ccc(S(=O)(=O)N2CCCC2)c[nH]1`, the Potency entry is “inactive”.

For `CCOC(=O)C1=C(C)N=c2s/c(=C3/C(=O)Nc4ccccc43)c(=O)n2C1c1ccc(C)cc1` (stereo unspecified), the Potency result is “inactive”. The result for `CCCCC(=O)NC(c1cccc([N+](=O)[O-])c1)c1c(OC(C)=O)ccc2ccccc12` (stereo unspecified) reads “inactive”; that for `CCc1cc(=O)oc2cc3occ(C)c3cc12`, “inactive”.

`O=[N+]([O-])c1ccc(OCC(O)CN(C2CCCCC2)C2CCCCC2)cc1` (stereo unspecified): the Potency entry was “inactive”. `CNC(=S)N/N=C1\CC(c2ccccc2)Oc2ccccc21` (stereo unspecified): the Potency result is “inactive”. The result for `CN(C)NC(=S)Nc1ccc(Cl)cc1` reads “inactive”; that for `CCNC(=S)N/N=C/c1cccs1`, “inactive”; that for `CCOc1ccccc1C1C2CCCCC2(O)CCN1C(=O)c1cccs1` (stereo unspecified), “inactive”.

As to `Cc1cccc(NNC(=S)Nc2c(C)cccc2C)c1`, the Potency entry was “inactive”. Consider `CN=C(c1ccc(C)cc1)n1c(=S)nc(-c2ccc(C)cc2)n(C)c1=S`, for which the Potency entry is “inactive”.

In the case of `CC(C)(O)C(=O)NN(C(=O)c1ccccc1)c1ccc2ccccc2c1`, the Potency entry is “inactive”. Turning to `Cc1ccc2c(c1)C(=O)N1[C@H]3c4ccccc4OC[C@@H]3[C@H](c3ccccc3)[C@]1(C)C(=O)N2`, the Potency result is “inactive”. Regarding `COC(=O)N1C(=O)[C@@](c2ccc(OC)cc2)(C(C)C)N1C(=O)OC`, the Potency result was “inactive”. The result for `COCCNC(=S)N/N=C(\C)c1ccc(Cl)c(Cl)c1` reads “inactive”.

On to `CCOc1ccc2nc(NC(=S)N(C)C)sc2c1`, for which the Potency result was “inactive”.

`O=C(N/N=C/c1cccs1)c1cncc(Br)c1`: the Potency result is “inactive”. The result for `Cc1cc(-c2n[nH]c(=S)n2/N=C/C(Cl)=C/c2ccccc2)n[nH]1` reads “inactive”. On to `O=C(Oc1c(CN2CCOCC2)cc(Cl)c2cccnc12)c1ccccc1Br`, for which the Potency entry was “inactive”. The result for `Cc1ccc(C2C3=C(CC(C)(C)CC3=O)NC3=C2C(=O)c2ccccc23)cc1` (stereo unspecified) reads “inactive”. The result for `O=C(O)CCC(=O)N1N=C(c2ccccc2)CC1c1ccc2nccnc2c1` (stereo unspecified) reads “inactive”; that for `CN1CCN(C(c2cccnc2)c2ccc3cccnc3c2O)CC1` (stereo unspecified), “inactive”. The result for `CCNC(=S)N/N=C/c1sccc1C` reads “inactive”.

Regarding `COC(=O)C1=C(C)NC(=S)NC1c1ccc(-c2cc(Cl)ccc2Cl)o1` (stereo unspecified), the Potency result was “inactive”. Turning to `Cc1nn(-c2ccccc2)c(C)c1/C=N/NC(=O)CSc1nnc(SCc2ccccc2Cl)s1`, the Potency result was “inactive”. Turning to `Cc1ccccc1NC(=O)c1c([N+](=O)[O-])c(C(C)(C)C)nn1C`, the Potency result is “inactive”. Turning to `CC1=NN(C(N)=S)C(=O)C1N=Nc1ccc([N+](=O)[O-])cc1` (stereo unspecified), the Potency entry was “inactive”. On to `S=C(N/N=C/c1ccco1)NC1CC2CCC1C2` (stereo unspecified), for which the Potency result was “inactive”.

On to `CCCCCOCC1CC(C/C(C)=N/NC(N)=S)C(=O)O1` (stereo unspecified), for which the Potency entry is “inactive”. In the case of `C/C=C/C=N/NC(=O)CN(c1ccc(Br)cc1)S(=O)(=O)c1ccccc1`, the Potency entry is “inactive”.

As to `Cc1ccc(C)c(NC(=S)NNc2ccc(F)cc2F)c1`, the Potency result was “inactive”. The result for `CN1CCN(C(=S)NC(=O)c2ccc(Br)cc2)CC1` reads “inactive”; that for `S=C(N/N=C/c1ccc(Cl)c(Cl)c1)Nc1ccccc1Cl`, “inactive”. The result for `CCC1CCCCN1CC(=O)Nc1cc(C)nn1-c1nc(C)cc(C)n1` (stereo unspecified) reads “inactive”; that for `CCCCCC1CCC(c2n[nH]c(=S)n2C)CC1` (stereo unspecified), “inactive”; that for `Cc1cc(/C=N/NC(N)=S)c(C)n1-c1ccc(Br)cc1`, “inactive”. The result for `COc1ccc(Cl)cc1C(Nc1cccnc1)c1ccc2cccnc2c1O` (stereo unspecified) reads 16.4 µM (active).

Take `Cc1ccc(SCc2cc(=O)[nH]c(/N=C(\N)Nc3ccc(C)c(C)c3)n2)cc1`: the Potency entry was “inactive”.

For the compound `Cc1c(C(=O)OC2CCC(C)CC2)[nH]c2c1C(=O)CCC2` (stereo unspecified), the Potency entry was “inactive”. Regarding `Cc1ccc(-n2c(SCC(=O)NCc3ccco3)nc3c(sc4ccccc43)c2=O)cc1`, the Potency is 13 µM (active). For `COc1ccc(CNc2nc(SCC(=O)NCc3ccco3)nc3ccccc23)cc1`, the Potency entry was “inactive”.
